# From the supplement of paper PMC3334620
# Over roughly 33,000 sequences, “E-score (-0.5 to 0.5)” has its median near -0.016; the highest 2% begin near 0.32. For the sample, the highest values were picked, then their nearest neighbours and some sequences at random.
# Target: T1, Stp1 (UniProt B3LFK1)
# T1 sequence: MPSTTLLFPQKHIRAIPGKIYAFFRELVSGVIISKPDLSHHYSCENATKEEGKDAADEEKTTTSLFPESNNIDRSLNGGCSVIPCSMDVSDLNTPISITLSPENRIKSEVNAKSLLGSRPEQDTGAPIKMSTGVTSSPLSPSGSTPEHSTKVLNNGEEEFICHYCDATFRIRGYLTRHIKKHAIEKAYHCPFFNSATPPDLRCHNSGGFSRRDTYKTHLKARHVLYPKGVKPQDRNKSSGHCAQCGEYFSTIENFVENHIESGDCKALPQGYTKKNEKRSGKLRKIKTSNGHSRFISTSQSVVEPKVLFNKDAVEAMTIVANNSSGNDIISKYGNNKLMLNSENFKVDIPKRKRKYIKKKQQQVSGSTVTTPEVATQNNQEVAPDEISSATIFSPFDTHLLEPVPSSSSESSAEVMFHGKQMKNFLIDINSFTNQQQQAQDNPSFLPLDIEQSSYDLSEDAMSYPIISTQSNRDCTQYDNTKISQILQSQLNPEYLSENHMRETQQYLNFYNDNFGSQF
# Assay: PBM E-score (8-mer binding enrichment) (E-score (-0.5 to 0.5)); higher = stronger / more preferred TF binding
# Conditions: protein concentration: 200 nM; construct: GST-full length
# Procedure, shortened: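 E-scores (a modified Wilcoxon-Mann-Whitney statistic) were assigned by the Universal PBM Analysis Suite to every ungapped eight-base word pooled with its reverse complement. The input came from universal all-10-mer Agilent arrays made double-stranded by primer extension and probed with GST-tagged yeast transcription factors at about 100-200 nM. Fluorescent anti-GST detected bound protein, and masliner normalised the scans.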
row,Sequence,PBM E-score
1,GCTGGTCC,-0.253
2,TACGGCCA,0.214
3,CCGCGGAG,0.0416
4,AGCCATCC,0.0193
5,CCGCCGCA,0.402
6,CTAGAGTC,-0.33
7,ATCCGTGA,0.00902
8,CCCCGCCC,0.139
9,ACACACGG,0.356
10,AAACGGTC,0.0651
11,AGCCGCAT,0.452
12,ATCGGCAA,0.106
13,ACGAGGCG,0.457
14,AGGGGCGC,0.232
15,GAAGTGTC,-0.0596
16,GCGTGCCC,0.0203
17,CCCAGTCG,-0.267
18,ATGCCTCA,0.279
19,AAGCCGAG,-0.0198
20,AGAGAGCA,-0.213
21,CACGAGGC,0.415
22,CCTTAACC,-0.221
23,CACGTGCG,0.272
24,AGACCATC,-0.131
25,CGGCGAGA,0.325

row,Sequence,PBM E-score
1,CTCAGAAG,-0.0989
2,AAGCCGTA,0.398
3,CGCCGTAC,0.487
4,ACGCCCTA,0.127
5,GCTGCTGA,0.189
6,CAACGGCA,0.402
7,ACGCGGGA,0.0444
8,CGACTAGC,-0.13
9,AGGCTCTA,0.15
10,CATGCCGC,0.427
11,CATACTTC,-0.12
12,CCGCACGA,0.27
13,CGGCATGA,0.346
14,AAGCTACT,-0.0664
15,TCTCAACA,0.0271
16,ACAGATAG,-0.0308
17,AATGTCCT,-0.246
18,CAGAACGA,0.00724
19,ACACCGAA,0.0644
20,AGGCGCTG,0.311
21,GCCCCTAA,-0.229
22,GCACTAAC,0.042
23,ATTTATTA,0.324
24,AGGCACCA,0.366
25,GTCGGCAA,0.0611

row,Sequence,PBM E-score
1,CCGCTCTC,-0.0569
2,ACGGGGCT,-0.161
3,TCCAAGCA,0.0574
4,AAAGAACA,-0.0165
5,ATCTTTAG,0.0678
6,CACACGGA,0.253
7,CAAGGCCG,0.103
8,CATATTCC,-0.14
9,CGCCTTAC,0.405
10,GGGCATAA,0.0801
11,CAGCACGG,0.333
12,CTACGGAA,0.0958
13,AAGCATCT,-0.17
14,AAGCCGCT,0.265
15,AAGTGCCC,0.079
16,GACCTTTA,-0.0597
17,AAGGCACC,0.402
18,AAAGGCAC,0.392
19,ACCAAACA,0.201
20,TCGGCGAA,-0.0263
21,AAGCGCCG,0.465
22,CTGCGGTA,0.0752
23,CTGGATAA,0.0621
24,GCTTTGGA,0.103
25,AGGCCAGA,-0.103

row,Sequence,PBM E-score
1,ACCGTACC,-0.0289
2,ACCCGCAC,0.129
3,CCTCCAGC,-0.217
4,TACTGTGA,-0.14
5,AAAGTTAA,0.102
6,ACCCATAC,-0.0919
7,ATTGCTAC,0.0429
8,TCTCGAGA,-0.01
9,GCCACGGC,0.469
10,TCGCGACA,-0.0531
11,CAACCACG,0.0433
12,CGAACGGC,0.467
13,AGCGGCGC,0.452
14,CGCGGCAG,0.378
15,CTGTCGCA,0.00593
16,AACTTCAT,0.092
17,AGCGAGGC,0.197
18,AACCGCCA,-0.153
19,ACGAGGCC,0.016
20,AAGACGGG,0.0493
21,CACGAGGG,-0.253
22,GCGCGGAC,0.256
23,CTGCGGCC,0.214
24,CGCCTTAA,0.211
25,ATTGGCGC,0.189

row,Sequence,PBM E-score
1,ATTTCAAA,0.134
2,CGCAGTTA,0.0737
3,CGCCGCAG,0.436
4,CAAGATCG,-0.123
5,ATCTTTGC,0.262
6,GATGCGGC,0.47
7,CCGCGTGC,0.329
8,ATATGGGC,-0.0537
9,AAAACGGA,0.201
10,AGGCGCTA,0.358
11,AACGGCGA,0.452
12,CCGTTTAC,0.235
13,AGCGCCCT,0.319
14,AGTATAAA,0.297
15,CGGCTTGC,0.37
16,AGTCGAAC,-0.146
17,CCAGAACC,-0.154
18,ATGTGGCA,0.27
19,AGTATATG,-0.0746
20,AAAGCGGG,-0.19
21,GGCACCGA,0.356
22,GACACTCC,0.0152
23,CAATCCAC,-0.128
24,ATCTGCAA,-0.145
25,ATTTCGCG,0.177

row,Sequence,PBM E-score
1,AAGGCCGC,0.314
2,AGTCTGTA,-0.18
3,CGGGAGAA,-0.111
4,GTGCCCAC,-0.00488
5,ATTTTGAA,0.277
6,CCGCCTAC,-0.0313
7,AGTAACGC,0.192
8,AATGCCGA,0.303
9,ATGCCGAC,0.0658
10,CTCACAAA,0.109
11,CATTATGG,-0.177
12,ACCTCGTA,-0.0684
13,ACGGCAGG,0.343
14,AGCCGTTC,0.424
15,ACGTGTCA,-0.0154
16,CGGCATAC,0.27
17,AAGGCGCG,0.4
18,CCGCGTCC,0.296
19,ATGAGAGG,-0.118
20,ACGCACCG,0.0649
21,GGTGCCGA,0.288
22,CGAGGGAC,-0.245
23,AGGTGCCC,-0.0256
24,AGACGCGC,0.0493
25,AGGCGCAC,0.179

row,Sequence,PBM E-score
1,ACCTATGG,-0.0452
2,GAGGCCGC,0.095
3,TATATATA,0.345
4,AGCGCCTC,0.389
5,GTCACCTA,-0.204
6,CATAAGGC,0.344
7,GACGGCTC,0.307
8,AAGCCGAA,0.116
9,ACGGCGCA,0.482
10,AACTCAGA,0.183
11,GATCCTAA,-0.164
12,CCTCCATA,0.0205
13,CGCGCCAA,0.132
14,GAGACAGA,-0.0347
15,AACCTCTA,-0.104
16,ACAAGATG,-0.052
17,TAAGATTA,0.0404
18,GCTCAGCC,-0.123
19,ACCCTAGA,-0.227
20,CCAAGGCA,0.173
21,AAGGCTCA,0.16
22,ACGTTCCG,-0.106
23,CAGTGCCA,-0.0624
